An excerpt weighted towards active compounds, which were near 4.1% of everything screened.
GRIN3A LBD mod – binders of NR3A ligand-binding domain, primary screen, biophysical, differential scanning fluorimetry, uHTS | NR3A LBD differential scanning fluorimetry, Tm shift; 0% = protein alone, 100% = glycine-bound protein | Tm shift relative to glycine control, % at 25 µM | AID 1259313, 2017 | hit rate 2.5% among 340,000;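 active = melting temperature shift of at least 10% of the positive control shift, at one fixed dose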
MPTP inh – mitochondrial permeability transition pore inhibitors, primary screen, biochemical, isolated mouse mitochondria, absorbance; hit rate 1.4% among 360,000; Ca2+ swelling absorbance, 30 min; inhibition, % at 10 µM;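 active = inhibition of 50% or more, scaled per plate between neutral and stimulator controls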
FAS TE block – FAS thioesterase domain inhibitors, primary screen, biochemical, fluorescence intensity, uHTS. recombinant FAS-TE, OMFH fluorogenic substrate, fluorescence endpoint. Fatty acid synthase (Homo sapiens), P49327. hit rate 0.67% among 360,000. inhibition, % at 15 µM. AID 602261, 2012;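 active = compounds whose normalised, plate-corrected inhibition of enzyme fluorescence in the single-dose primary screen is 50% or more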
MIN6 prolif – inducers of MIN6 beta-cell proliferation, primary screen, ATP luminescence, uHTS | MIN6 cells proliferation, ATPlite luminescence, 48 h; cells starved in 0.2% serum; 100% = growth in 10% serum | proliferation, % at 10 µM | hit rate 0.29% among 330,000 | AID 2380, 2010;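 active = compounds whose signal lies at least 3.5 SD above the mean of all wells on their plate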
pCIP destab – p/CIP-EGFP fusion destabilizers, primary screen, fluorescence, F442A cells | Q05BA5 | decrease of EGFP signal, % at 10 µM | hit rate 0.01% among 290,000 | 16 h;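 active = EGFP signal decrease of at least 30% at 10 µM or well 3 SD below plate mean, unless failing retest; inactive = the rest, including hits failing retest or dose response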
Target sequence (Q05BA5 1-1403): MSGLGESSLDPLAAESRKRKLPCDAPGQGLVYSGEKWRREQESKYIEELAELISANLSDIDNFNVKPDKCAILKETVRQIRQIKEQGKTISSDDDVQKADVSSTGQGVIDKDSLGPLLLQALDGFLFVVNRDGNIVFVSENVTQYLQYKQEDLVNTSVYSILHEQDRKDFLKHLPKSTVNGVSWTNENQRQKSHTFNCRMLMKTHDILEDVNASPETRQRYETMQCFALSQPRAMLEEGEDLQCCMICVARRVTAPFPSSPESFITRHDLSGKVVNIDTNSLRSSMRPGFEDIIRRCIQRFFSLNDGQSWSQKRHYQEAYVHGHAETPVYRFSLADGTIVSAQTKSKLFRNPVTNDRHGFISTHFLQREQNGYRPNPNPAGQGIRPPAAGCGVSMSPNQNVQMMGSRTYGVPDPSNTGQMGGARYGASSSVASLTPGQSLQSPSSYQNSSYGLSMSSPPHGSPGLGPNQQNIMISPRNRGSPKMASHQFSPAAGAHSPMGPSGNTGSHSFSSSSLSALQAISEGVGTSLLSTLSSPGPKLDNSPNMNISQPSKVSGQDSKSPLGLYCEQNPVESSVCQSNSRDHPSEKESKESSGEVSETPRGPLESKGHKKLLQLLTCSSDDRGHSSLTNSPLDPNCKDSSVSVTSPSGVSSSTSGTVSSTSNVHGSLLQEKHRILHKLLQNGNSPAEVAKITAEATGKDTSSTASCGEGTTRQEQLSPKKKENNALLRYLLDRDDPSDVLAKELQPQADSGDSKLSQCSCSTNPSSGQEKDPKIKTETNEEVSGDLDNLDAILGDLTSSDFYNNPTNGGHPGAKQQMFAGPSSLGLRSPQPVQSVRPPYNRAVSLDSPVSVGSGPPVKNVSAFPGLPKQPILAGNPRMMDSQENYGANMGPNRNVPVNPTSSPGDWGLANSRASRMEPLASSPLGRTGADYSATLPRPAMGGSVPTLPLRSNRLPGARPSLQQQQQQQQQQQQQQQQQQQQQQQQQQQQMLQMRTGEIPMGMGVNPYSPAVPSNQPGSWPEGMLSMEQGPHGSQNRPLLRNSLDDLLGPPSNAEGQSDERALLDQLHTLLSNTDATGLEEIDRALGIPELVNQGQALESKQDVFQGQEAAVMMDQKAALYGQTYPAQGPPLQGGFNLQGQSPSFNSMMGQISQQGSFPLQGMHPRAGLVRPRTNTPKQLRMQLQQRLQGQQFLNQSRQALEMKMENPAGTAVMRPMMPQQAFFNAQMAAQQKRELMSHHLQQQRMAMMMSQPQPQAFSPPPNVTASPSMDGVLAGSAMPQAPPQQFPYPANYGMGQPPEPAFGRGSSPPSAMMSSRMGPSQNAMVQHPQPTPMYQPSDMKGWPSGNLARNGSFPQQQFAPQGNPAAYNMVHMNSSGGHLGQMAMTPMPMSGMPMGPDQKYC
Hits are given with their value; . = inactive; / = no result given.

SMILES	GRIN3A LBD mod	MPTP inh	FAS TE block	MIN6 prolif	pCIP destab
C/C(=N\NC(=O)c1ccc(NS(=O)(=O)c2cccs2)cc1)c1ccc(C(C)(C)C)cc1	14.9	.	.	.	.
Oc1ccc(-c2cccc(-c3ccc(O)cc3)n2)cc1	14	.	.	.	.
Cc1ccccc1S(=O)(=O)NC(=O)C1(C)CCN1C(=O)CCc1ccc(Cl)cc1Cl (stereo not given)	/	.	.	/	/
CCOc1cc(/C=C2/SC(=S)N(Cc3ccccc3)C2=O)ccc1O	.	.	.	.	.
Cc1ccc(-n2ncc3c(=O)n(-c4cccc(C)c4)c(=O)[nH]c32)cc1	/	.	.	/	/
Clc1cccc(N/N=C/c2ccncc2)c1	19.6	.	.	.	.
Cc1cc(NC(=O)CSc2nc(-c3ccc(Cl)cc3)cs2)no1	.	.	.	.	.
COc1ccc(-c2noc(N3CCCC(C(=O)Nc4ccc(F)cc4F)C3)n2)cc1 (stereo not given)	.	.	.	.	.
COc1cc(/C=C2\C(=N)N3N=C(S(C)(=O)=O)SC3=NC2=O)cc(OC)c1OCCOc1ccccc1C	33	.	.	.	.
Cc1cc(-n2c(SCC(=O)Nc3ccc(F)c(F)c3)nc3n[nH]c(C)c3c2=N)ccc1Cl	26	.	.	.	.
CC(C)CCNC(=S)Nc1ccccc1F	14	.	.	.	.
N#Cc1cccc(C(=O)C(=O)N2CCN(C(=O)OCc3ccccc3)CC2)c1	/	.	/	/	/
O=C(c1cc(COc2ccc(F)cc2Cl)on1)N1CCCCCC1	15	.	.	.	.
O=C(CSc1nnc(-c2cccs2)n1-c1ccccc1)N1CCCC1	11	.	.	.	.
O=C(Nc1ccc2c(c1)OCO2)c1cc(C2CCCCN2S(=O)(=O)c2cccs2)on1 (stereo not given)	/	.	.	/	/
O=Cc1c(Sc2ccccc2)nc2ccccn2c1=O	.	.	.	.	.
O=C(Nc1ccc2oc(-c3ccncc3)nc2c1)c1cccs1	33	.	.	.	.
CN1CCOc2c1cnn(CCO)c2=O	/	.	.	/	/
O=C(/C=C/c1ccccc1)N1CCN(c2ccc([N+](=O)[O-])c(N3CCOCC3)c2)CC1	20	.	.	.	.
Cc1ccccc1N1CCN(C2CCCN(C(=O)c3ccc(Cl)s3)C2)CC1 (stereo not given)	11	.	.	.	.
CCOc1ccc(-n2c(SCC(=O)Nc3ccccc3CC)nc3n[nH]c(C)c3c2=N)cc1	/	/	/	.	.
CC(=O)Nc1ccc(NC(=O)c2cc(-c3cc(C)c(C)cc3O)n[nH]2)cc1	31.9	.	.	.	.
C[C@@H]1CCCCO[C@H](CN(C)Cc2ccc(Cl)c(Cl)c2)[C@H](C)CN([C@@H](C)CO)C(=O)c2cc(NC(=O)Nc3ccc(F)cc3)ccc2O1	/	.	.	/	/
COc1ccc(CN2C(=O)CN(S(C)(=O)=O)CC2(C)C(=O)NC(C)C)cc1 (stereo not given)	/	.	/	/	/
Cc1ccccc1-c1nnc(SCc2ccc(F)cc2)o1	13	.	.	.	.
SMILES	GRIN3A LBD mod	MPTP inh	FAS TE block	MIN6 prolif	pCIP destab
CN1CCN(c2ncnc3c2ncn3[C@H]2CN(Cc3cccnc3)C[C@@H](CO)O2)CC1	/	.	.	/	/
Nc1ccc(-c2cc(-c3ccc(N)cc3)nc(-c3ccccc3)n2)cc1	25	.	.	.	.
Nc1nc(Nc2cccc(F)c2)nc2ccccc12	26	.	.	.	.
CC1Oc2ccccc2C=C1/C=N/NC(=O)c1ccccc1 (stereo not given)	.	.	.	.	.
Cc1ccc(SCc2c(C(=O)N/N=C/c3cccs3)nnn2-c2nonc2N)cc1	/	.	.	/	/
COc1cccc(-c2nc3nc(C)cc(C)n3c2Nc2c(C)cccc2C)c1	/	.	.	/	/
O=C(O)c1cc(-c2c[nH]c3ccccc23)nc2ccc3ccccc3c12	11	.	.	.	.
Cc1ccc(NC(=O)CN(C)C(=O)c2sc3cc(Cl)ccc3c2Cl)cc1	.	.	.	.	/
